hNpr1 antagonist: blocks ANP-stimulated signaling of human Npr1 receptor; 1.6% of 76,000 active; Potency, µM (titrated, usually from 46.3 µM), inactives show at the highest dose activity change, negative = inhibition, actives largely listed as inhibitors; P16066; AID 1347048; HEK293 hNpr1 GloSensor cGMP, ANP-stimulated luminescence; further: on the % scale 0 is the no-effect control and ±100 the full control effect; nearly all actives have a fitted effect of over 60% in size
Target sequence (P16066 whole entry, looked up): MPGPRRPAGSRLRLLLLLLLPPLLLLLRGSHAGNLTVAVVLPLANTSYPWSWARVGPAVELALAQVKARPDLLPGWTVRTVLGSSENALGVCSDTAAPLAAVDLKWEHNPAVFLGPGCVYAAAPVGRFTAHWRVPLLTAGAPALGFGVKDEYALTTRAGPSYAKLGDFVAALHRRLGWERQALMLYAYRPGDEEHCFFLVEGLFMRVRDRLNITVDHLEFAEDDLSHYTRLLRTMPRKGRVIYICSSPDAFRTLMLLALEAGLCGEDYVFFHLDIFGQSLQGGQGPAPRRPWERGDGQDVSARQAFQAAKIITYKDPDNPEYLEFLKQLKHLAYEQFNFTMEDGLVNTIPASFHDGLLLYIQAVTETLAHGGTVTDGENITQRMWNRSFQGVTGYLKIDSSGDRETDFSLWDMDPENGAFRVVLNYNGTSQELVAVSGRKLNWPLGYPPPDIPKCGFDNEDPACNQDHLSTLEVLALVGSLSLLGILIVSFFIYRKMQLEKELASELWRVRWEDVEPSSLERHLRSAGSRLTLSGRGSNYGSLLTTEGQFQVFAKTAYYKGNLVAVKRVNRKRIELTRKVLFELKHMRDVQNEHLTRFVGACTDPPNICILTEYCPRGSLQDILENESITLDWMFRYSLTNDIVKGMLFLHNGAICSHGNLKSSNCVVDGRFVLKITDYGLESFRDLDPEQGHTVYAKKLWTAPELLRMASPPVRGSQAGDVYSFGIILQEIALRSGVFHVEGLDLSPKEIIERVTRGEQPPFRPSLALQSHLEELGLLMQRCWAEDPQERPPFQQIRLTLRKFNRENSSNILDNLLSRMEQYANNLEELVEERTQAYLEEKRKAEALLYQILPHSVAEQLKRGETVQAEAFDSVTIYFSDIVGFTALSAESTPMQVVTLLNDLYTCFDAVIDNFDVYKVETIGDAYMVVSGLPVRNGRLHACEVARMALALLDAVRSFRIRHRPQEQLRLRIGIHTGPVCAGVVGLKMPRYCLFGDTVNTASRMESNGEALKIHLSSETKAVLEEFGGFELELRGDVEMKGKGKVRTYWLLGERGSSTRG
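HEK293 cells stably expressing human Npr1 and cGMP GloSensor pGS-40F, loaded 2 h with 2% GloSensor reagent, given compound 30 min at room temperature. Luminescence read before and 20 min after 0.1 nM hNppA.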
GPT2 inhibitor: GPT2 alanine aminotransferase inhibition; 0.25% of 100,000 active; Q8TD30; Potency, µM (titrated, usually from 57.7 µM), without a hit: at the highest dose activity change, negative = inhibition, usual class: inhibitors; Recombinant GPT2, coupled pyruvate oxidase/HRP Amplex Red fluorescence; AID 1671188; active means well fitted inhibition curve with a large enough effect; inconclusive means small, poorly fitted or top-dose-only effect; further: on the % scale 0 is the no-effect control and ±100 the full control effect; nearly all actives have a fitted effect of over 60% in size
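Inhibition is scored from Amplex Red fluorescence generated when pyruvate oxidase and HRP act on pyruvate released by GPT2. Reactions contain 10ng/uL enzyme, 250uM a-KG and 2mM L-alanine and run 30 min at room temperature.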
Npr1 antag conf: hNpr1 antagonism, confirmation assay. Potency, µM (titrated, usually from 57.6 µM), inactives show top-dose activity change, negative = inhibition, actives largely listed as inhibitors. HEK293 hNpr1 cGMP GloSensor luminescence, ANP-stimulated. 76% of 1,400 active. shares compounds with hNpr1 antagonist; further: nearly all actives have a fitted effect of over 70% in size
NPR2 antag: hNpr2 antagonism, selectivity versus Npr1. shares compounds with hNpr1 antagonist. 67% of 1,400 active. AID 1347046. Potency, µM (titrated, usually from 57.6 µM), for inactives: at the top dose activity change, negative = inhibition, most hits filed as inhibitors. HEK293 hNpr2 GloSensor cGMP luminescence, CNP-stimulated; further: nearly all actives have a fitted effect of over 70% in size
FLuc inh counter: inhibits firefly luciferase, false Npr1 antagonist flag | shares compounds with hNpr1 antagonist | purified FLuc enzyme, luminescence, Km substrate | Potency, µM (doses to about 57.6 µM), inactives show top-dose activity change, negative = inhibition, usual class: inhibitors | 0.7% of 1,400 active | AID 1347047; active means well fitted inhibition curve with a large enough effect; inconclusive means small, poorly fitted or top-dose-only effect; further: 0% is about no effect
GloSensor ctrl: counter-screen for Npr1 antagonists: GloSensor control cell line; shares compounds with hNpr1 antagonist; Potency, µM (top dose mostly 57.6 µM), for inactives: top-dose activity change, negative = inhibition, actives largely listed as inhibitors; HEK293 GloSensor cGMP, SNP-stimulated, luminescence; 69% of 1,400 active; further: on the % scale 0 is the no-effect control and ±100 the full control effect; nearly all actives have a fitted effect of over 70% in size
* hit, by the source's call; i = inactive; ? = inconclusive; . = no result shown; [ ] = another dose, or the depositor's remark. This excerpt belongs to a sample that is enriched for hits. Unless noted, the call rests on the fitted dose curve. Potency means the concentration at half of the fitted maximal effect.

SMILES	hNpr1 antagonist	GPT2 inhibitor	Npr1 antag conf	NPR2 antag	FLuc inh counter	GloSensor ctrl
Cc1ccc(C(=O)N2CCCC2c2nc(CCOCC3CC3)no2)cn1 (stereo not drawn)	3.1%	i	.	.	.	.
CCC1=C(C(=O)OC)C(c2ccccc2Cl)N2C(CC(=O)N(C)Cc3ccccc3)=CSC2=N1 (stereo not drawn)	?	i	?	?	1.0%	?
O=C(N[C@H]1CO[C@H]2[C@@H]1OC[C@@H]2n1nnnc1Oc1ccccc1)c1cncnc1	5.2%[70.6 µM]	i	.	.	.	.
Cc1nc(C(F)(F)F)nc(N2CCOC(c3ccc(F)cc3)C2)c1C (stereo not drawn)	-23.9%	-1.5%	.	.	.	.
CC(C)NC(=O)NC[C@H]1O[C@@H](CC(=O)NCc2cccnc2)[C@H](O)[C@@H]1O	-0.4%[70.6 µM]	-2.3%[88.5 µM]	.	.	.	.
COc1ccc(OC)c(CN2CCCn3nc(C)c(-c4ccccc4C(C)C)c32)c1	-26.9%[70.6 µM]	i	39.6µM*	39.6µM*	1.9%[86.2 µM]	?
CC(C)CNc1ncnc2c1CN(C1CCCC1)C(=O)CN2C	.	-20.6%	.	.	.	.
COc1cccc(C(=O)N2CCC3(C2)NC(=O)N(Cc2ccc(Cl)cc2)C3=O)c1 (stereo not drawn)	?	i	?	?	1.0%	-29.0%
Cc1cc(CNC(=O)c2cc(C(C)C)nn2C)c2[nH]c(C)c(C)c2c1	7.08µM*	i	6.85µM*	6.85µM*	-1.9%	4.85µM*
Cc1ccncc1-c1c(C)nn2c1N(Cc1ccc(C(=O)O)cc1)CCC2	-12.1%[70.6 µM]	i	.	.	.	.
Cc1ccc(C2=NC3(CCN(C(=O)c4ccc(N(C)C)cc4)CC3)ON2)cc1	-15.4%	i	.	.	.	.
Cc1oc(-c2ccccc2)nc1CN1CCCC(C(=O)NCCc2noc(-c3ccccc3)n2)C1 (stereo not drawn)	12.6µM*	-7.4%	?	?	4.9%	?
CC1(c2ccccc2)N(Cc2ccccc2)C(=O)OC12CCN(C(=O)c1cccc(O)c1)CC2 (stereo not drawn)	-4.9%	2.6%	.	.	.	.
O=C(CCC1CCCC1)N1CCC(c2noc(COc3ccc(F)cc3)n2)C1 (stereo not drawn)	10µM*	-8.2%	10.9µM*	15.3µM*	-7.0%	9.68µM*
O=C1NCc2ccccc2CC12CCN(Cc1cc(O)cc(O)c1)CC2	.	i	.	.	.	.
CC(C)c1noc(-c2cn(C3CCN(C(=O)c4cccc5[nH]ccc45)C3)nn2)n1 (stereo not drawn)	-0.5%	i	.	.	.	.
CN1CCC2(C1)CN(CC1CC1)c1ccc(C(=O)NC3CCCCC3)cc12 (stereo not drawn)	0.5%[70.6 µM]	0.5%[88.5 µM]	.	.	.	.
O=C(Cc1ccccc1)N1CCCN(c2cc(-c3ccc(Br)cc3)[nH]n2)CC1	0.0%	?	.	.	.	.
COc1ccc(CNC(=O)c2cc3c(s2)CCN(C(=O)c2ccccc2)C3)cc1OC	2.51µM*	-3.1%	3.43µM*	4.85µM*	2.1%	3.06µM*
COC(=O)[C@@H]1Cc2c([nH]c3ccccc23)[C@H]2C[C@@H](NCCCn3ccnc3)C[C@@H](c3ccccc3F)N21	-24.7%	i	-23.6%	-29.1%	-11.3%	-7.4%
Cc1nn2c(c1-c1ccccc1C(N)=O)N(C(=O)Cc1cccc(F)c1)CCC2	-1.3%[70.6 µM]	3.4%[88.5 µM]	.	.	.	.
Cn1c(CNC(=O)C2CCN(c3cn[nH]c(=O)c3)C2)nc2ccccc21 (stereo not drawn)	6.7%	i	.	.	.	.
CC(C)c1noc(CC2CCN(C(=O)Cc3ccsc3)CC2)n1	?	i	.	.	.	.
Cc1nn(C)cc1CN(C)C(=O)Cn1nc2n(c1=O)CCC(N)CC2 (stereo not drawn)	3.3%	i	.	.	.	.
CCc1cccc(NC(=O)N2CC(C(=O)N(C)C)C3(CCOCC3)C2)c1 (stereo not drawn)	-0.9%	-11.0%	.	.	.	.
SMILES	hNpr1 antagonist	GPT2 inhibitor	Npr1 antag conf	NPR2 antag	FLuc inh counter	GloSensor ctrl
COCC(=O)N1CCC(C(=O)N2CCCC2c2nc3ccncc3[nH]2)CC1 (stereo not drawn)	.	-1.3%	.	.	.	.
O=C1NCCCCCCN(C(=O)COc2ccccc2)[C@H]2CCC[C@@H]12	2.5%	i	.	.	.	.
O=c1c2c(CO)c(-c3ccc(F)cc3)nn2ccn1Cc1ccc(Br)cc1	?	0.9%	.	.	.	.
O=C1N[C@H](CC(=O)N2CCC(c3ccccc3)C2)C(=O)Nc2ccccc21 (stereo partly drawn)	6.5%	i	.	.	.	.
Cc1cccc(CN2CCCn3nc(C)c(-c4ccccc4-c4ccccc4)c32)n1	15.8µM*	i	11.1µM*	28µM*	-1.6%[86.2 µM]	7.89µM*
CC(=O)Nc1ccc2c(c1)nc1n2[C@@H](CNC(=O)NC(C)C)COC1	-1.8%[70.6 µM]	-8.7%[88.5 µM]	.	.	.	.
O=C1Nc2ccccc2CC12CCCN(Cc1ccccc1)C2 (stereo not drawn)	.	i	.	.	.	.
CN(Cc1ccccc1)C(=O)c1noc(-c2ccc(F)cc2)n1	-8.4%	i	.	.	.	.
CN(C)c1cccc(Oc2nnnn2[C@H]2CO[C@H]3[C@@H]2OC[C@@H]3NC(=O)c2ccccc2)c1	12.6µM*	i	?	?	-2.9%	?
Cc1nn2c(c1-c1ccccc1C(C)C)N(C(=O)c1cc3ccccc3n1C)CCC2	?	0.9%[88.5 µM]	.	.	.	.
CC(=O)N1CCCC(c2nn(C)c(=O)n2C2CCCC2)C1 (stereo not drawn)	3.1%	i	.	.	.	.
COc1cccc([S+](=O)([O-])N2CCC3(CC(c4cccc(C(F)(F)F)c4)=NO3)C2)c1 (stereo not drawn)	.	-18.1%	.	.	.	.
COc1cccc(-c2nnnn2[C@H]2CO[C@H]3[C@@H]2OC[C@@H]3NS(=O)(=O)Cc2ccccc2)c1	1.0%	-5.8%	.	.	.	.
O=C(NCc1cccc(F)c1)c1csc(N2CCN(c3ccc(Cl)cc3)CC2)n1	12.6µM*	-17.5%	24.3µM*	24.3µM*	0.0%	21.7µM*
CO[C@@]1(C)C[C@@H](O)C12CCN(C(=O)CN1CCc3ccccc3C1)CC2	0.0%	i	.	.	.	.
C=CCNC(=O)N[C@H]1CO[C@H]2[C@@H]1OC[C@@H]2Nc1nccc(-c2ccc(OC)cc2)n1	-1.9%[70.6 µM]	-0.7%[88.5 µM]	.	.	.	.
COc1cccc(C(=O)N2CCCC3(C2)NC(=O)N(Cc2ccc(C)cc2)C3=O)c1 (stereo not drawn)	-1.1%	-18.9%	.	.	.	.
CC1CCCN(C(=O)c2cc3c(s2)CCN(C(=O)c2ccc(Cl)cc2)C3)C1 (stereo not drawn)	-24.9%	-15.1%	27.3µM*	27.3µM*	0.9%	24.3µM*
CCC1=C(C(=O)OC)C(c2ccccc2F)N2C(CC(=O)N3CCCC3)=CSC2=N1 (stereo not drawn)	?	i	-29.3%	?	2.8%	?
Cc1ccc(C(=O)N2CCC3(CC2)N=C(c2ccc(Br)cc2)NO3)cc1	15.8µM*	i	21.7µM*	19.3µM*	2.2%	19.3µM*
COc1cccc(CCC(=O)N2CCC(Cc3nc(C4CCOCC4)no3)CC2)c1	-17.3%	i	.	.	.	.
O=C(NCc1ccc(F)cc1)c1csc(N2CCN(c3ccccc3F)CC2)n1	-6.2%	4.4%	.	.	.	.
CCc1cnc(C)nc1N1CCOC(c2ccc(Cl)cc2)C1 (stereo not drawn)	10µM*	?	13.7µM*	15.3µM*	0.3%	12.2µM*
